High-throughput results from PubChem.
NR3A LBD binder: modulates the human NR3A ligand-binding domain; NR3A LBD differential scanning fluorimetry, Tm shift; 0% = protein alone, 100% = glycine-bound protein; Tm shift relative to glycine control, % at 25 µM; 340,000 tested, 2.5% active; AID 1259313;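 active = melting temperature shift of at least 10% of the positive control shift, at one fixed dose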
ADAM10 inh: inhibits human ADAM10. O14672. recombinant ADAM10, EDANS/DABCYL FRET peptide cleavage, 3 h. 370,000 tested, 0.62% active. inhibition, % at 7 µM;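 active = inhibition above a per-campaign cutoff equal to the mean of compounds falling between control-based bounds plus 3 SD, cut at about 20% in these data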;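 note: 0% = DMSO wells while the 100% control is not disclosed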
FAS-TE inh: FAS thioesterase (human) inhibition; AID 602261; P49327; recombinant FAS-TE, OMFH fluorogenic substrate, fluorescence endpoint; 360,000 tested, 0.67% active; inhibition, % at 15 µM;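 active = compounds whose normalised, plate-corrected inhibition of enzyme fluorescence in the single-dose primary screen is 50% or more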;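 note: 0% = DMSO with enzyme and 100% = substrate without enzyme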
ADAM17 inh: ADAM17 inhibition, QFRET primary screen | inhibition, % at 6.95 µM | 370,000 tested, 0.83% active | recombinant ADAM17, EDANS/DABCYL FRET peptide cleavage | P78536 | AID 720648;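 active = inhibition above the mean of compounds lying between control limits plus 3 SD, set per campaign, cut at about 8.5% in these data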;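 note: 0% = DMSO-only wells as the low control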
HGIII-sPLA2 inh: Blocks human group III sPLA2 activity. 370,000 tested, 0.56% active. QFRET BODIPY PC-A2 liposome hydrolysis, fluorescence. AID 743126. Q9NZ20. inhibition, % at 12.2 µM;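 active = inhibition above mean plus 3 SD of compounds lying within the high and low control bounds, cut at about 19% in these data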;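 note: 0% = median of test compound wells and 100% = no enzyme DMSO wells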
Target sequence (Q9NZ20 whole entry, looked up): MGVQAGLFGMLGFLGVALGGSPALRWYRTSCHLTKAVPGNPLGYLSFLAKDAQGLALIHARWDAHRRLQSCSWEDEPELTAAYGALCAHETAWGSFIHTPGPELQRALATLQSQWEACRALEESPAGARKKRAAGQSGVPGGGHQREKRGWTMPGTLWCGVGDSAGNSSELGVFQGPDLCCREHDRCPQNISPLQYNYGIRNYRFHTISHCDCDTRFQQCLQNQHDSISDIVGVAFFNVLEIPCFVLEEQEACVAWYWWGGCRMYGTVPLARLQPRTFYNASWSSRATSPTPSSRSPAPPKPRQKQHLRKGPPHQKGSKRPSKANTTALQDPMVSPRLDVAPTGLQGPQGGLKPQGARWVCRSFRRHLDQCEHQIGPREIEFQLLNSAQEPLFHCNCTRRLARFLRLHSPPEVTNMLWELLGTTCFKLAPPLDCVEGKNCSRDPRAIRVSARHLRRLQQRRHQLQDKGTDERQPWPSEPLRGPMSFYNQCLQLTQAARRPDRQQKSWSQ
ADAM10 confirm: human ADAM10 inhibition, confirmation. inhibition, % at 6.95 µM. AID 743208. ADAM10 QFRET peptide cleavage, EDANS fluorescence. shares compounds with ADAM10 inh. 2,100 tested, 1% active;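 active = inhibition above about 20% chosen separately for each screening run, limit read from the data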;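 note: 0% = DMSO wells and 100% = marimastat wells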
ADAM17 counter: inhibits human ADAM17 in ADAM10 exosite counter-screen | shares compounds with ADAM10 inh | ADAM17 QFRET peptide cleavage, EDANS fluorescence | inhibition, % at 6.95 µM | 2,100 tested, 0.5% active;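 active = mean triplicate inhibition above the solvent-only control wells' mean plus 3 SD, cut at about 12% in these data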;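 note: 0% = DMSO wells and 100% = marimastat wells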
ADAM10 ctr: counter-screen for ADAM17 exosite inhibitors: inhibitors of human ADAM10; inhibition, % at 6.95 µM; recombinant ADAM10, EDANS/DABCYL FRET peptide cleavage, 3 h; 2,900 tested, 47% active; shares compounds with ADAM17 inh;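 active = mean inhibition over the triplicate runs exceeds the activity threshold set in the earlier primary screen, cut at about 20% in these data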;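 note: 0% = DMSO wells and 100% = marimastat wells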
ADAM17 confirm: human ADAM17 inhibition, confirmation; recombinant ADAM17, EDANS/DABCYL QFRET peptide cleavage; shares compounds with ADAM17 inh; 2,900 tested, 65% active; inhibition, % at 6.95 µM; AID 743257;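 active = mean inhibition across replicates above the hit cutoff set in the primary screen, cut at about 8.5% in these data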;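 note: 0% = DMSO wells and 100% = marimastat wells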
* = called active by the depositor; x = not tested or not shown; ! = a repeat was not active. The list is not random: actives were taken first. Their share in the collection is about 4.3%.

SMILES | NR3A LBD binder | ADAM10 inh | FAS-TE inh | ADAM17 inh | HGIII-sPLA2 inh | ADAM10 confirm | ADAM17 counter | ADAM10 ctr | ADAM17 confirm
C[C@H](O)[C@@H]1CN2CCc3c([nH]c4cccc(-c5ccc6c(c5)OCO6)c34)[C@@H]2C[C@@H]1N(C)C(=O)c1ccco1 | x | -31 | x | -8 | -10 | x | x | x | x
COc1cc(O)c([C@@H](CC(=O)N2CC(C)CC(C)C2)c2ccc3c(c2)OCO3)c(OC)c1 (some centres not stated) | x | 11 | x | 3 | -18 | x | x | x | x
COc1ccc(C(CC(=O)c2ccccc2)CC(=O)c2ccccc2)cc1 | 1 | 20* | 34 | 11* | -9 | 2 | 1 | 5 | 5
N#Cc1nc(COc2ccc(Cl)cc2)oc1N1CCN(Cc2ccccc2)CC1 | 2 | 22* | 21 | 8.6* | -9 | 1 | 1 | 26* | 16*
CC1(C)C=Cc2c(c3c(c4c(=O)c(-c5ccc(O)cc5)coc24)OC(C)(C)CC3)O1 | -6 | 0 | 15 | 4 | -1 | x | x | x | x
COc1ccc(/C=C(/C(=O)Nc2ccccc2C(=O)NC(C)C)c2ccccc2)cc1 | -12 | 20* | 23 | 9.6* | -8 | 10 | 3 | 15 | 9
NS(=O)(=O)c1ccc(N/N=C/c2cn(-c3ccccc3)nc2-c2ccccc2)c([N+](=O)[O-])c1 | 7 | -2 | 8 | -2 | -3 | x | x | x | x
CCOC(=O)c1csc(NC(=O)C2CCCN(S(=O)(=O)c3cc(OC)ccc3OC)C2)n1 (configuration not stated) | x | 0 | x | 1 | -15 | x | x | x | x
COc1ccc([N+](=O)[O-])cc1NC(=S)NC(NC(=O)C(c1ccccc1)c1ccccc1)C(Cl)(Cl)Cl (configuration not stated) | 10 | 32* | 41 | 19* | 1 | 9 | 3 | 29* | 14*
COCCN=c1scc(-c2cc(OC)c(OC)c(OC)c2)n1/N=C/c1c(C)[nH]c2ccccc12 | 2 | 26* | 10 | 17* | 8 | 18 | 8 | 7 | 17*
COc1ccc(C#Cc2ccc3c(c2)[C@H]2[C@H](CCN2S(=O)(=O)c2ccccc2F)[C@H](CO)N3C)cc1 | x | -21 | x | -9 | 12 | x | x | x | x
C[C@@H](NC(=O)c1nc[nH]c1C(=O)N[C@@H](CCCCNC(=O)OC(C)(C)C)C(=O)OC(C)(C)C)c1ccccc1 | -13 | 43* | 18 | 22* | 4 | -1 | 0 | 37* | 16*
CN1CCCCC(NC(=O)CCl)C1=O (configuration not stated) | x | 1 | x | 1 | 4 | x | x | x | x
C[C@@H]1CCCCO[C@@H](CN(C)C(=O)Nc2ccc3c(c2)OCO3)[C@@H](C)CN([C@H](C)CO)C(=O)c2cc(NC(=O)Nc3ccc(C(F)(F)F)cc3)ccc2O1 | x | 21* | x | 9.8* | -28 | 11 | 2 | 42* | 22*
O=C(COC(=O)C12CC3CC(CC(C3)C1)C2)Nc1ccc(OC(F)F)cc1 | 8 | 27* | 32 | 15* | -21 | 4 | 1 | 24* | 12*
O=C(CNS(=O)(=O)c1ccccc1)OCC(=O)c1ccc(Br)cc1 | 4 | 3 | 0 | -1 | 0 | x | x | x | x
OC(c1cccc(Cl)c1)c1nc(-c2ccoc2)cs1 (configuration not stated) | x | -19 | 3 | -4 | 0 | x | x | x | x
CC(=O)Nc1cccc(-c2ccnc3c2CC(C)(C(=O)Nc2cccc(C(F)(F)F)c2)O3)c1 (configuration not stated) | x | 21* | 17 | 8.7* | -48 | 8 | 2 | 18 | 10*
CC(O)(c1ccc(F)c(F)c1)c1nc(-c2cccc(C(F)(F)F)c2)cs1 (configuration not stated) | x | 26* | 50 | 11* | 2 | 11 | 3 | 33* | 17*
Cc1cc(C)cc(NC(=S)N2CCN(c3ccccn3)CC2)c1 | -1 | -8 | 1 | -5 | 7 | x | x | x | x
Nc1ccc(C2(c3ccc(N)cc3)OC(=O)c3ccccc32)cc1 | 1 | -8 | -6 | -1 | 5 | x | x | x | x
Cc1cccc(NC(=O)[C@@H]2CC(=O)O[C@@H]2c2ccccc2)c1C | x | -12 | x | -3 | 2 | x | x | x | x
CC(C)[C@H](NS(=O)(=O)c1ccccc1)C(=O)OCC(=O)Nc1ccccc1Sc1ccccc1 | -7 | 20* | 28 | 9.6* | -28 | 5 | 2 | 18 | 9.1*
C#CCN(C(=O)c1cc(COc2cccc(C(F)(F)F)c2)on1)C1CCCCC1 | -5 | 24* | 29 | 10* | -8 | 8 | 3 | 55* | 19*
COc1ccc(C(=O)N[C@@H]2CC[C@@]34CCCN3C(=O)CCC[C@H]4[C@H]2C)cc1 | x | 1 | x | -1 | 2 | x | x | x | x
SMILES | NR3A LBD binder | ADAM10 inh | FAS-TE inh | ADAM17 inh | HGIII-sPLA2 inh | ADAM10 confirm | ADAM17 counter | ADAM10 ctr | ADAM17 confirm
O=C(/C=C/c1ccc([N+](=O)[O-])cc1)NCc1ccc2c(c1)OCO2 | -1 | 0 | 16 | -5 | 2 | x | x | x | x
CCOC(=O)c1sc(NC(=O)c2cc(-c3ccc(C)cc3)nc3ccccc23)c(C#N)c1C | 5 | -12 | 27 | 1 | 6 | x | x | x | x
O=c1c([N+](=O)[O-])c(Cl)c2ccccc2n1Cc1ccccc1 | x | -11 | x | 1 | 12 | x | x | x | x
Cc1ccc2c(c1)-n1c(nc3cc(C)ccc3c1=O)C(Cc1ccccc1)NC2=O (configuration not stated) | x | 21* | x | 17* | 0 | 6 | 2 | 7 | 6
COc1cc(C(O)c2nc(-c3cccc(C(C)C)c3)cs2)ccc1F (configuration not stated) | x | 20* | 19 | 11* | -1 | 6 | 2 | 24* | 13*
Cc1sc2ncnc(N3CCC(C(=O)N(C)CC(=O)Nc4ccc(Cl)c(C(F)(F)F)c4)CC3)c2c1C | x | 23* | 13 | 12* | -29 | 8 | 2 | 48* | 25*
CC(=O)Nc1ccc(NC(=O)CN2CCN(c3cccc(C(F)(F)F)c3)CC2)cc1 | -1 | x | 0 | x | x | x | x | x | x
Oc1ccccc1C1SC(c2ccccc2O)SC(c2ccccc2O)S1 (configuration not stated) | -408 | 35* | 40 | 11* | -26 | 8 | 3 | 42* | 23*
